From PubChem BioAssay
12-LOX inh: inhibitors of human 12S-lipoxygenase ALOX12; P18054; AID 1671190; 1.1% of 580,000 active; purified 12hLO, xylenol orange hydroperoxide absorbance; Potency, µM (doses to about 108 µM), without a hit: at the top dose activity change, negative = inhibition, hits mostly inhibitors; also: potency is read from the fitted curve at half-maximal effect; % is scaled to controls: 0 for no effect and ±100 for the full control effect
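Hydroperoxide product was detected by ferrous iron/xylenol orange as the 573 to 405 nm absorbance ratio. Arachidonic acid at 40 uM (final) was turned over for 30 min at room temperature by 150 nM human 12hLO, pH 7.0 Hepes buffer, after 15 min compound preincubation.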
uPA generation: inhibitors of cell surface uPA generation; cell surface uPA generation assay, qHTS; 0.31% of 330,000 active; Potency, µM (doses to about 38.3 µM), for inactives: top-dose activity change, negative = inhibition, most hits filed as inhibitors; active = well fitted inhibition curve with a large enough effect; inconclusive = small, poorly fitted or top-dose-only effect; inactive = no such curve, though single readings can be large or run the other way; tested in mouse RAW 264.7 cells; also: potency is read from the fitted curve at half-maximal effect; % is scaled to controls: 0 for no effect and ±100 for the full control effect; nearly all actives have a fitted effect of over 55% in size
Nrf2 activator: activates Nrf2 signaling; AREc32 ARE-luciferase reporter (MCF7-derived line), luminescence, 24 h; Potency, µM (titrated, usually from 46.1 µM), inactives show at the top dose activation, hits mostly activators; 0.31% of 410,000 active; also: potency is read from the fitted curve at half-maximal effect; % of control where 0% means no effect; nearly all actives have a fitted effect of over 65% in size
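Nrf2 activation is followed as ARE-luciferase induction in the AREc32 line after one day of compound treatment; luminescence is read with Steady-Glo.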
IL2 activator: activates IL-2 in a cell-based reporter assay | activation, % (series mostly up to about 46 µM) | 0.065% of 360,000 active | IL-2 activation reporter assay, cell-based qHTS; stimulated with anti-CD3/CD4/CD28 beads; in transgenic mouse T cells; in the data active = activation above about 50%; inconclusive = mostly about 30% to 49%; also: 0% is about no effect
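Unstimulated transgenic mouse T cells, 750 per well, received compound and, after 60 minutes, anti-CD3/anti-CD4 bead plus anti-CD28 stimulation. EGFP and DsRed were quantified after 18 hours.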
Integrin act MD: integrin-mediated muscular dystrophy alleviation activation; Potency, µM (titrated, usually from 38.3 µM), without a hit: top-dose activation, hits mostly activators; 0.064% of 350,000 active; alpha7betagal myoblasts, beta-gal FDG fluorescence, 48 h;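 also: potency is read from the fitted curve at half-maximal effect; 100% = response of the positive control SU9516; nearly all actives have a fitted effect of over 60% in size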
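Alpha7betagal+/- myoblasts (passage 13) were plated 16-24 hr, then exposed to compounds (1:260 dilution of DMSO stock) for 48 hours at 37C. After MPER lysis, β-galactosidase reporter activity was read as FDG fluorescence (ex 480/em 540) after 30 minutes.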
Active calls of the source: *; ? = inconclusive; / = no result given; ! = a repeat was not active; [ ] = dose if it differs, or a comment. Hits are enriched below; roughly 1.5% of the tested compounds scored in any of these assays. Unless noted, calls follow the shape of the dose curve; as a rule, active = well fitted curve in the direction sought with a large enough effect; inconclusive = small, poorly fitted or top-dose-only effect, or another doubt; inactive = no such curve, though single readings can be large; an effect the other way counts as inactive or inconclusive.

SMILES	12-LOX inh	uPA generation	Nrf2 activator	IL2 activator	Integrin act MD
C[C@@H]1CN([C@@H](C)CO)C(=O)c2cc(C#CC3CCCCC3)cnc2O[C@@H]1CN(C)S(=O)(=O)c1ccc(F)cc1	40µM*	/	0%	-3	-63%
COC(=O)Cc1c(O)ccn(Cc2ccc3c(c2)OCO3)c1=O	4%	/	0%	0	10µM*
COc1cc(/C=C2/C(=O)NN(c3ccc(C)c(Cl)c3)C2=O)cc([N+](=O)[O-])c1O	40µM*	14%	0%	0	-11%
COc1ccc(NC(=S)N/N=C2\CC(C)(C)Oc3ccc(O)cc32)cc1	32µM*	0%	4%	-2	-24%
O=C(CN1CCN(Cc2ccc3c(c2)OCO3)CC1)N1c2ccccc2Sc2ccccc21	0.79µM*	/	/	/	/
O=C1OC(c2ccc3ccccc3c2O)(c2ccc3ccccc3c2O)c2ccccc21	6.3µM*	-5%	3%	-1	1%
COc1ccccc1S(=O)(=O)N(C)C[C@H]1Oc2cc(C#CCC3CCCC3)ccc2S(=O)(=O)N([C@H](C)CO)C[C@H]1C	20µM*	/	0%	-4	-54%
O=C(/C=C/c1ccc(Cl)cc1)c1cc(Cl)cc(Cl)c1O	3.5µM*	/	/	/	/
CCS(=O)(=O)NCC1(COc2ccc(S(C)(=O)=O)cc2)C[C@@H](O)[C@@H](O)C1 (some centres not stated)	13µM*	/	/	/	/
Cc1ccc(Nc2nc(-c3sc(NC(=O)c4ccco4)nc3C)cs2)cc1	-19%	-28%	12%	0	-14%
OC(CNCCc1ccc(C(F)(F)F)cc1)COC(c1ccccc1)c1ccccc1 (configuration not stated)	14µM*	?	-2%	-4	-79%
CCOc1cc(/C=C2\C(=N)N3N=C(S(=O)(=O)CC)SC3=NC2=O)ccc1OC(=O)c1ccco1	?	1%	0%	24	-11%
N#Cc1nc(/C=C/c2cccs2)oc1N1CCCCCC1	7%	/	/	/	/
COc1nccnc1NS(=O)(=O)c1ccc(NC(=S)NC(=O)/C=C/c2ccc(F)cc2)cc1	13µM*	-23%	1%	-2	-20%
CCc1ccc(C(=O)N2[C@@H]3CC[C@H]2CC(NC(=O)c2cnc(C)cn2)C3)cc1 (some centres not stated)	56%	/	/	/	/
Clc1ccsc1-c1csc(-c2cccnc2)n1	7%	-13%	2.2µM*	0	-23%
O=C(/C=C/c1cc2ccccc2nc1N1CCOCC1)c1cccc(O)c1	16µM*	/	/	/	/
Cc1ccc(Cn2cc(-c3ccncc3)cc2C(=O)NCC2CC2)cc1	3%	/	/	/	/
NC(=S)NNc1ccnc2cc(Cl)ccc12	5.6µM*	2%	6%	-3	-3%
COc1ccc(NS(=O)(=O)c2cc(NC(=O)c3ccc(=O)[nH]c3)ccc2C)cc1	-27%	23%	-1%	1	16%
CCc1ccc(Nc2n[n+](-c3ccccc3)c(-c3ccc(OCc4ccccc4)cc3)s2)cc1	22µM*	?	-3%	-1	-31%
CCCCCCC(=O)N(O)C1CC(=O)N(c2ccc(Cl)cc2)C1=O (configuration not stated)	1.3µM*	-6%	?	-2	3%
O=C(c1ccc(OCCN2CCCCC2)cc1)c1c(-c2ccc(O)cc2)sc2cc(O)ccc12	14µM*!	-19%	2%	1	/
COc1cc(OC)c(NS(=O)(=O)c2cc(-c3n[nH]c(=O)c4c3CCCC4)ccc2C)cc1Cl	39%	/	/	/	/
COc1ccc2[nH]c3c(c2c1)CCNC31CCN(C(=O)c2ccc(OC)nc2)CC1	32%	/	/	/	/
SMILES	12-LOX inh	uPA generation	Nrf2 activator	IL2 activator	Integrin act MD
Cc1cc(C(C)(C)C)cc(C)c1Cn1c2[n+](c3ccc(C(F)(F)F)cc31)CCCCC2	35µM*	-18%	-2%	-6	-28%
S=c1[nH]cnc2scc(-c3ccc(Br)cc3)c12	-12%	1%	0%	0	-27%
Cc1c(CC(=O)NCCc2ccccc2)c(=O)oc2cc(O)ccc12	-5%	/	/	/	/
CCc1noc(-c2ccn3c(CNC(=O)CCCc4ccccc4)nnc3c2)n1	1%	/	/	/	/
Cc1c(Cl)cccc1NC(=S)NCCC(C)C	0%	-2%	0%	-1	-7%
COCCNc1nc(-c2ccc(NC(=O)C(C)(C)C)cc2)cs1	-72%	/	/	/	/
COC(=O)c1cccc(N2CCCC2=O)c1	1%	-4%	0%	2	?
O=[N+]([O-])c1ccc(S(=O)(=O)CC(CN2CCCCC2)N2CCCCC2)cc1 (configuration not stated)	0%	?	0%	-1	0%
CC(=O)c1ccc(N=Nc2ccc(N)cc2)cc1	14%	4µM*	-3%	-1	44%
O=C(Nc1ccc(F)cc1)C1C(c2ccccc2)C1(Cl)Cl (configuration not stated)	7.1µM*	1%	2%	0	24%
